The values that follow come from PubChem BioAssay (EPA / NIEHS).

The source made the active and inactive calls. How the source made its calls: active means hit-call score of the fitted dose curve at least 0.9, where 1 is the maximum; inactive means score below 0.9.

A short description of this experiment: CCTE_Shafer_MEA_dev_mutual_information_norm: CCTE's Neural Network Formation Assay for Mutual Information Normalization, Shafer Lab (AID 2284091).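 On AC50: potency is for a decrease in mutual information relative to DMSO.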 On the procedure: CCTE_Shafer_MEA_dev assay is conducted using Axion Biosystems 48 well microelectrode array (MEA) plates and Maestro recording system. Each well of the MEA plate contains a grid of 16 microelectrodes embedded in the culture surface. Electrically active cells, such as neurons, can be cultured over the electrodes, and electrical activity in these cells can be recorded extracellularly. The spontaneous firing of neurons is captured from each electrode on a microsecond timescale providing both temporally and spatially precise data. […] The CCTE_Shafer_MEA_dev assay uses primary cultures of rat cortical neurons. Recordings are made on days post-plating 5, 7, 9 and 12. As these cultures mature over time, neural networks develop functional activity and form cohesive networks in which electrical activity can be highly coordinated. CCTE_Shafer_MEA_dev_mutual_information_norm is 1 of 19 assay components of the CCTE_Shafer_MEA_dev assay. It is a measure of shared information between electrodes during a recording in a microelectrode array (MEA) using Axion Biosystems Maestro 768 channel amplifier with the AxIS adaptive spike detector. To collapse across multiple recordings made on days post-plating 5, 7, 9 and 12, the trapezoidal area-under-the-curve of the component is calculated.Data from the assay component CCTE_Shafer_MEA_dev_mutual_information_norm was analyzed into 1 assay endpoint. This assay endpoint, CCTE_Shafer_MEA_dev_mutual_information_norm, was analyzed in the negative analysis fitting direction relative to DMSO as the negative control and baseline of activity. Using a type of functional reporter, gain or loss-of-signal activity can be used to understand electrical activity.
On the day prior to culture, each well was coated thoroughly with 150 uL of 0.05% polyethyleneimine (PEI, Sigma Cat P3143) in 50 mM HEPES (Sigma Cat H7523) at a pH of 8. The plate was incubated at 37C for one hour. PEI was rinsed out with 500 uL of sterile water three times. Plates were stored at 4C until the day of culture. This culture was plated at a seeding density of 1.5 x 10^5 cells/well on a 48-well MEA plate, prepared as described above. Cells were administered via a 25 uL media/laminin ([…]; Sigma Cat L2020-1MG) drop directly onto the microelectrode array, as adding the cells with the laminin results in better attachment than pre-coating with laminin. After 2 hours, an additional 475 uL of cortical media was added and the cells returned to the incubator. Exposure starts at day 0 of plating and is continued over twelve days of network development until the experiment is terminated. Cells are fed with fresh medium on DIV 5 and 9, following the recordings on those days. The entire volume of media in the well is exchanged and any vehicle or compound treatment is renewed. Complete details are found in OP-NHEERL/ISTD/SBB/TJS/2015-03-r0 (available on request, email shafer.tim@epa.gov). Measurement of the electrical activity is non-invasive, and recordings can be made from the same plate over multiple different days of the culture. In cortical neurons, this allows for the measurement of extracellular action potentials over the period during which networks form in the MEA plate.
As for `C=CC(F)(C(F)(F)F)C(F)(F)C(F)(F)F` (stereo not given), the call was inactive.
Still for that read-out and setting: as for `C=CCOC(F)(C(F)(F)F)C(F)(F)F`, the entry is “inactive”.
In the case of `NC(=O)c1ccc(N)nc1`, the AC50 was 7.61 µM (active).
As for `CS(=O)(=O)c1ccc(C(=O)C2C(=O)CCCC2=O)c(Cl)c1COCC(F)(F)F`, the compound was classed as inactive.
Same read-out and setting: in the case of `CNC(=O)CSP(=O)(OC)OC` it was “inactive”.
`CC1(C)[C@H](C(=O)O[C@H](C#N)c2cccc(Oc3ccccc3)c2)[C@@H]1/C=C(\Cl)C(F)(F)F`: the AC50 is 1.4 µM (active).
As for `OC(Cc1ccccc1Cl)(Cn1[nH]cnc1=S)C1(Cl)CC1` (stereo not given), the AC50 was 6.39 µM (active).
Take `Cc1cc(C(F)(C(F)(F)F)C(F)(F)F)ccc1NC(=O)c1cccc(I)c1C(=O)NC(C)(C)CS(C)(=O)=O`: the outcome was inactive.
Still for that read-out and setting: in the case of `CC(F)(F)CC(F)(F)F` it was “inactive”; in that of `O=S(=O)(F)C(F)(F)C(F)(F)C(F)(F)C(F)(F)F`, “inactive”.
In the case of `FC(F)OCC(F)(F)C(F)(F)F`, the call was inactive.
On the same count and under the same terms, in the case of `CC(=O)C(F)(F)C(F)(F)F` it was “inactive”.
On to `Cc1ccccc1OP(=O)(Oc1ccccc1C)Oc1ccccc1C`, for which the AC50 is 11.5 µM (active).
On the same count and under the same terms, in the case of `CCOCn1c(-c2ccc(Cl)cc2)c(C#N)c(Br)c1C(F)(F)F` it was 1.72 µM (active); in that of `CC(C)[C@@H](Nc1ccc(C(F)(F)F)cc1Cl)C(=O)OC(C#N)c1cccc(Oc2ccccc2)c1` (stereo not given in full), 9.36 µM (active).
